# The supplement of paper PMC6411743
# ± gives the standard deviation of the averaged measurements. About 6,200 targets were measured; listed, in parts, are those with the largest changes and a random draw of the rest.
# Key:
# Assay in all cases: NP40-soluble protein abundance relative to vehicle (solubility fold change) (ratio); higher = more soluble protein in presence of AMP-PNP
# [1] = biological target: T1, UniProt Q9BY77|Q9BY77-2
# T1 sequence (whole entry): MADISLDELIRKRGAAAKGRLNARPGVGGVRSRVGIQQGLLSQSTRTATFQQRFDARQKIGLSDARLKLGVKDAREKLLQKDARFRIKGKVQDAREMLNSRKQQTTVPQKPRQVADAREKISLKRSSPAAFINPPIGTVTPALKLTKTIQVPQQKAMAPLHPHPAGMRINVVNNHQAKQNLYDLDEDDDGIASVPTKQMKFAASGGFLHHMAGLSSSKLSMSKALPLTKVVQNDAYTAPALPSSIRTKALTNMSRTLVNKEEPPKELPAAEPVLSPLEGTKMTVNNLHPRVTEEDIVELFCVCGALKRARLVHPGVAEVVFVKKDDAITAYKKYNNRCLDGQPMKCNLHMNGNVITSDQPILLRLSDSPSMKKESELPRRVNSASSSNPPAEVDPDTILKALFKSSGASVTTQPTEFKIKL
# Method in brief: (§1)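 In three independent experiments, Jurkat crude lysate made by Dounce homogenisation was treated for 10 min at room temperature and then 3 min at 37 °C with eight concentrations ranging from 0.1 to 10 mM. It was then solubilised with 0.8% NP40 plus benzonase for 60 min at 4 °C and ultracentrifuged. The supernatant was TMT-labelled for LC-MS/MS, and each value is the fold change against the detergent-processed vehicle for the same replicate, using vsn-normalised intensities.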
# [2] = biological target: T2, UniProt Q9H9J4|Q9H9J4-2
# T2 sequence (whole entry): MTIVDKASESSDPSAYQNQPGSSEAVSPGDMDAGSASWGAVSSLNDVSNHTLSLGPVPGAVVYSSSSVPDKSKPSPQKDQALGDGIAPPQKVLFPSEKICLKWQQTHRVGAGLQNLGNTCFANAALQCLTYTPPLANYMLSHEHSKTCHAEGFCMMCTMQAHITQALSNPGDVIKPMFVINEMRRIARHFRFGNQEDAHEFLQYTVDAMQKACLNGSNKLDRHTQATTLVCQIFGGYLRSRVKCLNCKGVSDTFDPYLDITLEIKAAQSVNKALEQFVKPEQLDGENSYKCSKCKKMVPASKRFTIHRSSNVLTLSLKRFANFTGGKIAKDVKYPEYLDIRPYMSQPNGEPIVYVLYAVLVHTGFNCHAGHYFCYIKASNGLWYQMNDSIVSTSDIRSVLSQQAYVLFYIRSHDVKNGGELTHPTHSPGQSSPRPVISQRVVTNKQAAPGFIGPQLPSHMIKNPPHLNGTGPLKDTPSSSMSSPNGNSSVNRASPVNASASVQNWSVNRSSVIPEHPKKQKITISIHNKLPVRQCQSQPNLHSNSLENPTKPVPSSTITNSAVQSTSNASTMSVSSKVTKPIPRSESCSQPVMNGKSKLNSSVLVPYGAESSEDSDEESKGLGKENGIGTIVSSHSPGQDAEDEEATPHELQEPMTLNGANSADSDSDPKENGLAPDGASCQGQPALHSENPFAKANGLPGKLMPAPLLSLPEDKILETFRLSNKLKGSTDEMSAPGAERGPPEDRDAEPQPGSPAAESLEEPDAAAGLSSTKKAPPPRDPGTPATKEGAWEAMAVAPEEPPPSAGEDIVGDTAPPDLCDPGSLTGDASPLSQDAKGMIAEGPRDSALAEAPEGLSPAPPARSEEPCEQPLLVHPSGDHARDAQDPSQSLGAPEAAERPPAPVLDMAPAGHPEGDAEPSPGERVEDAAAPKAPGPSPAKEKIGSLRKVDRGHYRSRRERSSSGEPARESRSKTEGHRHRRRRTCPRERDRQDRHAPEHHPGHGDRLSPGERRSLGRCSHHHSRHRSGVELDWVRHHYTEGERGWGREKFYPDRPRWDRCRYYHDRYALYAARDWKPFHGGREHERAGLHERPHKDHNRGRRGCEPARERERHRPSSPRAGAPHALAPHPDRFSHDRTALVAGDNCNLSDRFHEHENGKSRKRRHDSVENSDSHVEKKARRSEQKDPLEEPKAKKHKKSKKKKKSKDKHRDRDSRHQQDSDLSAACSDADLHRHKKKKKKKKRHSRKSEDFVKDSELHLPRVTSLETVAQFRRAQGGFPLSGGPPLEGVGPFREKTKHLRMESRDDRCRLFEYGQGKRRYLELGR
# Method in brief: as §1
# [3] = biological target: T3, UniProt Q9NPJ3
# T3 sequence (whole entry): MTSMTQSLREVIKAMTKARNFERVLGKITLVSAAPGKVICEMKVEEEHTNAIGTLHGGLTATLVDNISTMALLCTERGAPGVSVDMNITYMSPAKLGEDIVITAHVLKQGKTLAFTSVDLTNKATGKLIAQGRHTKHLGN
# Method in brief: as §1
# [4] = biological target: T4, UniProt Q9NQ86-4|E9PBG3|Q9NQ86
# T4 sequence (whole entry): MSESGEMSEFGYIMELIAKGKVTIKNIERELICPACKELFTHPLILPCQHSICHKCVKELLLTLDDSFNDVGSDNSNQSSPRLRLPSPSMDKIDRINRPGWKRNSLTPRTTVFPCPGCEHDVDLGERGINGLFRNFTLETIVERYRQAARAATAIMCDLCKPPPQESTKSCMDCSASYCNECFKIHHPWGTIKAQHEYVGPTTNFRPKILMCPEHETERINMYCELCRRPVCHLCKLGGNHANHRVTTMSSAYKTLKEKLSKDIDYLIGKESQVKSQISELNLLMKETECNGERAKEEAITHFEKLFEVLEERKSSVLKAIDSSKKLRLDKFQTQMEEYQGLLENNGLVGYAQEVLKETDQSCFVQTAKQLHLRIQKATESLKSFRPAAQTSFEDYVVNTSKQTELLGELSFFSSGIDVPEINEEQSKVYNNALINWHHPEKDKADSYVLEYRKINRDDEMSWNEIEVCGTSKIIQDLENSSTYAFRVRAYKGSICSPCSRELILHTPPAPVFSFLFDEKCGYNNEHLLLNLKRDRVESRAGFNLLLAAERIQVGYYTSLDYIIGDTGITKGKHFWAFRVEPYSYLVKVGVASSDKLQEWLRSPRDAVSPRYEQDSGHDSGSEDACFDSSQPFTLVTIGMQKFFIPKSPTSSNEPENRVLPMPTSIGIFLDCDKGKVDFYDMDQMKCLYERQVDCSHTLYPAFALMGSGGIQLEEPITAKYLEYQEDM
# Method in brief: as §1
# [5] = biological target: T5, UniProt Q9NUS5
# T5 sequence (whole entry): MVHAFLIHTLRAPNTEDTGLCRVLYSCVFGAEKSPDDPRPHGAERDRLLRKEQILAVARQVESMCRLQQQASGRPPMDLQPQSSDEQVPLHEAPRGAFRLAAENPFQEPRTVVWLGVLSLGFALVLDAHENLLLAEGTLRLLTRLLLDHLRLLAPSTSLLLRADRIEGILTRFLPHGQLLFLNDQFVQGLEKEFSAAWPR
# Method in brief: as §1
# [6] = biological target: T6, UniProt Q9NVH6|Q9NVH6-7|Q9NVH6-8
# T6 sequence (whole entry): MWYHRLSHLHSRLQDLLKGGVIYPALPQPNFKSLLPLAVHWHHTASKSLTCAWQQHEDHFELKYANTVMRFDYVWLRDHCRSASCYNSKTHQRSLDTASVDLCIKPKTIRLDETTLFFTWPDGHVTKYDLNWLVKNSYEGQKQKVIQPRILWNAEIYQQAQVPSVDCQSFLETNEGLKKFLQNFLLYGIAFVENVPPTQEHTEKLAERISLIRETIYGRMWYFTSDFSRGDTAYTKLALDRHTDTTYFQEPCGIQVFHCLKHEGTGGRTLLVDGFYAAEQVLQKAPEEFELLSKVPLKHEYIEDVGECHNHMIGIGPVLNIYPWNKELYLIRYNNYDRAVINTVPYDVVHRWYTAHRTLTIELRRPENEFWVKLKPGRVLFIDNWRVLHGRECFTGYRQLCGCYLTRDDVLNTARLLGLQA
# Method in brief: as §1
# [7] = biological target: T7, VRK1 (UniProt Q99986)
# T7 sequence (whole entry): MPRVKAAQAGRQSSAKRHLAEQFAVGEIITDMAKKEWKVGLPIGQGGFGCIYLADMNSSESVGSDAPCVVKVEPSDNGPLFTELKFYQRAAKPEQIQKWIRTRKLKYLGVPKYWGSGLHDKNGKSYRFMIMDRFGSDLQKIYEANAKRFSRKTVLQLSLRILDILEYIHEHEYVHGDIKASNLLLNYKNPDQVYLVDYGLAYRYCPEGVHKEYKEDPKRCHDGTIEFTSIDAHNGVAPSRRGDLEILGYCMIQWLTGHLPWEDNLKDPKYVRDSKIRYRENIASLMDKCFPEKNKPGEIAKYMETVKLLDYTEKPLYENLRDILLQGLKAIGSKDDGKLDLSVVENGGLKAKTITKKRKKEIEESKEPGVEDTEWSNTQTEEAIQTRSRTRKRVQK
# Method in brief: as §1
smiles,measurement,setting,value
Nc1ncnc2c1ncn2[C@@H]1O[C@H](COP(=O)(O)OP(=O)(O)NP(=O)(O)O)[C@@H](O)[C@H]1O [adenylyl imidodiphosphate],NP40-soluble protein abundance,[1]; concentration: 6mM,1.17 ± 0.016
same,NP40-soluble protein abundance,[1]; concentration: 8mM,1.24 ± 0.028
same,NP40-soluble protein abundance,[1]; concentration: 10mM,1.37 ± 0.081
same,NP40-soluble protein abundance,[2]; concentration: 1mM,1.02 ± 0.026
same,NP40-soluble protein abundance,[2]; concentration: 2mM,1.03 ± 0.035
same,NP40-soluble protein abundance,[2]; concentration: 4mM,1.01 ± 0.035
same,NP40-soluble protein abundance,[2]; concentration: 6mM,0.993 ± 0.011
same,NP40-soluble protein abundance,[2]; concentration: 8mM,1.03 ± 0.03
same,NP40-soluble protein abundance,[2]; concentration: 10mM,1.04 ± 0.04
same,NP40-soluble protein abundance,[3]; concentration: 1mM,0.947 ± 0.014
same,NP40-soluble protein abundance,[3]; concentration: 2mM,0.9081 ± 0.0059
same,NP40-soluble protein abundance,[3]; concentration: 4mM,0.9 ± 0.028
same,NP40-soluble protein abundance,[3]; concentration: 6mM,0.974 ± 0.062
same,NP40-soluble protein abundance,[3]; concentration: 8mM,0.976 ± 0.032
same,NP40-soluble protein abundance,[3]; concentration: 10mM,0.948 ± 0.076
same,NP40-soluble protein abundance,[4]; concentration: 1mM,0.952 ± 0.04
same,NP40-soluble protein abundance,[4]; concentration: 2mM,0.976 ± 0.047
same,NP40-soluble protein abundance,[4]; concentration: 4mM,0.994 ± 0.042
same,NP40-soluble protein abundance,[4]; concentration: 6mM,0.998 ± 0.017
same,NP40-soluble protein abundance,[4]; concentration: 8mM,1 ± 0.044
same,NP40-soluble protein abundance,[4]; concentration: 10mM,1.01 ± 0.023
same,NP40-soluble protein abundance,[5]; concentration: 1mM,0.96 ± 0.016
same,NP40-soluble protein abundance,[5]; concentration: 2mM,0.936 ± 0.051
same,NP40-soluble protein abundance,[5]; concentration: 4mM,0.963 ± 0.02
same,NP40-soluble protein abundance,[5]; concentration: 6mM,0.948 ± 0.012
same,NP40-soluble protein abundance,[5]; concentration: 8mM,0.938 ± 0.038
same,NP40-soluble protein abundance,[5]; concentration: 10mM,0.936 ± 0.041
same,NP40-soluble protein abundance,[6]; concentration: 1mM,0.969 ± 0.051
same,NP40-soluble protein abundance,[6]; concentration: 2mM,0.9817 ± 0.0096
same,NP40-soluble protein abundance,[6]; concentration: 4mM,0.984 ± 0.06
same,NP40-soluble protein abundance,[6]; concentration: 6mM,0.972 ± 0.065
same,NP40-soluble protein abundance,[6]; concentration: 8mM,0.985 ± 0.018
same,NP40-soluble protein abundance,[6]; concentration: 10mM,0.969 ± 0.046
same,NP40-soluble protein abundance,[7]; concentration: 1mM,1.08 ± 0.036
same,NP40-soluble protein abundance,[7]; concentration: 2mM,1.1 ± 0.078
same,NP40-soluble protein abundance,[7]; concentration: 4mM,1.22 ± 0.03
same,NP40-soluble protein abundance,[7]; concentration: 6mM,1.43 ± 0.061
same,NP40-soluble protein abundance,[7]; concentration: 8mM,1.51 ± 0.11
same,NP40-soluble protein abundance,[7]; concentration: 10mM,1.56 ± 0.1
